“And” between values parts separate entries of the source, which are not always exact repeats. Equal entries are not always repeated. This is part of a sample that, as a whole, favours compounds with a hit. Of some 83,000 tested, about 20% had one in any assay.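 Note: values are percent growth. 100 is the growth of untreated cells, values between 100 and 0 indicate rising inhibition; between -100 and 0 indicates cell death.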 Unmarked numbers belong to inactive results. The source made the active and inactive calls. The calls were made as follows: active = growth percent below 10; inactive = the rest.
Tested on: MDA-MB-468 breast
Experiment: NCI-60 one-dose screen, 48 h (100 = growth as untreated, 0 = no growth, -100 = all killed)
Settings: 10 µM unless noted

SMILES | growth
N=C(N)c1ccc(-c2ccc(-c3ccccc3)s2)nc1 | 41.7%
CC(=O)Nc1ccc(S(=O)(=O)N2C(=O)CCC2C(=O)Nc2ccccc2)cc1 (stereo not given) | 40.3%
N=C(N)c1ccc(-c2ccc(-c3ccc(-c4cccs4)s3)s2)cc1 | 96.5%
O[C@H]1CO[C@H]2[C@@H]1OC[C@@H]2Oc1ccc(Nc2ccnc(Nc3ccc(O[C@H]4CO[C@H]5[C@@H]4OC[C@@H]5O)c(Cl)c3)n2)cc1Cl | -7.19% (active)
CC1=Cc2ccccc2OC12C=Cc1ccccc1O2 (stereo not given) | 97%
O=c1ccc2nc(-c3ccccc3)nn(-c3ccccn3)c-2c1 | -65.2% (active)
CCN(CC)CCn1nc2c3c(cccc3c1=O)-c1ccccc1-2 | 25.9%
CCN=C1C=CC(=C(c2ccc(N)cc2)c2ccc(N(CC)CC)c(C)c2)C=C1 | -32.9% (active)
CCOC(=O)C1=CC(=O)CC(C)(C)O1 | 117% and 108%
Nc1nc(-c2cc3c(cc2Cl)NC(=O)/C3=C/c2ccc(Cl)cc2)cs1 | -14% (active)
Cn1c2ccccc2c2c3c(c4c5cc(Br)ccc5n(C)c4c21)C(=O)N(O)C3=O | -0.278% (active)
CCCCOC(=O)c1cccc([N+](=O)[O-])c1 | 101%
Nc1ncc(-c2ccc(C(F)(F)F)cc2)c(NC2CCCCCC2)n1 | -3.25% (active)
CN(Cc1cnc2nc(N)nc(N)c2n1)c1ccc(C(=O)NC(CCC(=O)O)C(=O)O)cc1 (stereo not given) | 6.99% (active)
COc1ccc(/C=C/c2nc(Nc3ccc(S(=O)(=O)NC(C)=O)cc3)c3ccccc3n2)cc1 | 53.2%

From PubChem BioAssay (NCI)
